Results as given in PMC7862700, “An all-to-all approach to the identification of sequence-specific readers for epigenetic DNA modifications on cytosine”.

Tests used:
Test in all cases: DAPPL (digital affinity profiling via proximity ligation, sequencing); 10 mM Tris-HCl pH 7.5, 50 mM NaCl, 1 mM DTT, 4% glycerol, room temperature, 30 min; GST-TFs on glutathione beads, 16-mer random dsDNA library, 0.1% formaldehyde crosslink after washing; high values mean tight binding
FLI1 = molecular target: T1, FLI1 (Homo sapiens, UniProt Q01543 1-452); conditions: protein: recombinant; tags: N-terminal GST; dsDNA, one strand shown
T1 sequence: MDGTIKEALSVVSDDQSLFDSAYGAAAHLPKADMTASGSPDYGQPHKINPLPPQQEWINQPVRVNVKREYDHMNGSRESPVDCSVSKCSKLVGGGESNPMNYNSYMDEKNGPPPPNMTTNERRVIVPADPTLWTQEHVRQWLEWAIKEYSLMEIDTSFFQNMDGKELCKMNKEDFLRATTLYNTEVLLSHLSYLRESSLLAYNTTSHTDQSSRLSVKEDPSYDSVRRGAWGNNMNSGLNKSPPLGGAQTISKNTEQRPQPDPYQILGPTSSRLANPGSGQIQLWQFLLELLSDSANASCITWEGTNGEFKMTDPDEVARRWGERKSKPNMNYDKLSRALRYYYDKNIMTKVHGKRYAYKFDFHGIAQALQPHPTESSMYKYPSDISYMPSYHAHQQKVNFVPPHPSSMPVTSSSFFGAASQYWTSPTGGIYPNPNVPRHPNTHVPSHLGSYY
Outline: (§1)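 GST fusions of human transcription factors were expressed in yeast and captured with glutathione beads. Once given DNA barcodes and pooled alongside a tag-only sample, they were incubated for 30 min at room temperature with 200 nmole of a random double-stranded 16-mer DNA library in Tris/NaCl/DTT/glycerol buffer, then washed, crosslinked (0.1% formaldehyde), proximity-ligated, PCR-amplified and sequenced on an Illumina NextSeq500. The binding signal of each hexamer is its read frequency for a factor divided by its frequency for the tag-only sample.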

ELK1 = molecular target: T2, ELK1 (Homo sapiens, UniProt P19419 1-428); conditions: protein: recombinant; tags: N-terminal GST; dsDNA, one strand shown
T2 sequence: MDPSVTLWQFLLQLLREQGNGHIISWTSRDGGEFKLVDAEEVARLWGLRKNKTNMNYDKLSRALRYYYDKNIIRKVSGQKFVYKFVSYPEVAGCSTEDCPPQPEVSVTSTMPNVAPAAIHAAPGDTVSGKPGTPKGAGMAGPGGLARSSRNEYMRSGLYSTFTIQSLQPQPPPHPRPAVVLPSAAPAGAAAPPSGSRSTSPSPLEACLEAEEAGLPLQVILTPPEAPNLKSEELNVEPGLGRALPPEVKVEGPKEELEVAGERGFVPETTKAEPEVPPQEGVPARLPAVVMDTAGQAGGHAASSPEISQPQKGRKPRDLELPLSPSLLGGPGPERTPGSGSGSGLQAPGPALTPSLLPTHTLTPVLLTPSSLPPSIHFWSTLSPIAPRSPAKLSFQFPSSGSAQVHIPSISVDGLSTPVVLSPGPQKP
Outline: as §1

GABPA = molecular target: T3, GABPA (Homo sapiens, UniProt Q06546 1-454); conditions: protein: recombinant; tags: N-terminal GST; dsDNA, one strand shown
T3 sequence: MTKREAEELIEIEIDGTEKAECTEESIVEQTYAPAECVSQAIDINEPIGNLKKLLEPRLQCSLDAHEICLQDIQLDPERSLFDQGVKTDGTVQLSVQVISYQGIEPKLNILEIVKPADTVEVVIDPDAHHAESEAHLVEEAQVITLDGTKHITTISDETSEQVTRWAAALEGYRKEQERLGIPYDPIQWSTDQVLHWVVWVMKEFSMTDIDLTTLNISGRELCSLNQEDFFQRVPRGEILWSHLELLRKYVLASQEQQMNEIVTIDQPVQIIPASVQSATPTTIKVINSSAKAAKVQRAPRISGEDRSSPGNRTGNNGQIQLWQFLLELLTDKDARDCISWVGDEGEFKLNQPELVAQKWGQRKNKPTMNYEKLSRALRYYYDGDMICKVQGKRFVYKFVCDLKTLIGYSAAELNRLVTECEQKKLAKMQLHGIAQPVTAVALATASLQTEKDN
Outline: as §1

ERG = molecular target: T4, ERG (Homo sapiens, UniProt P11308 1-479); conditions: protein: recombinant; tags: N-terminal GST; dsDNA, one strand shown
T4 sequence: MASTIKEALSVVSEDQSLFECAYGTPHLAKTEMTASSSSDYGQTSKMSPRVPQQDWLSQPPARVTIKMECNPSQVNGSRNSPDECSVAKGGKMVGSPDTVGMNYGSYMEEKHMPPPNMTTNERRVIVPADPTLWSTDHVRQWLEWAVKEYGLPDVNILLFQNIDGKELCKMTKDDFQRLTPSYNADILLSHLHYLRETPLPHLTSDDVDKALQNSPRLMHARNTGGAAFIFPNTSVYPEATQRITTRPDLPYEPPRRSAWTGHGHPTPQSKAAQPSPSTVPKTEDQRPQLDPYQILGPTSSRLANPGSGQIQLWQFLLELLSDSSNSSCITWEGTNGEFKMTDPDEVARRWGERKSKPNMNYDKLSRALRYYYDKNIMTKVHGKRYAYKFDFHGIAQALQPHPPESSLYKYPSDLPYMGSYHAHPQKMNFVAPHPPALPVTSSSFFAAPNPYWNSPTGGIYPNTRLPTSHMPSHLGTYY
Outline: as §1

ELF1 = ELF1 (Homo sapiens, UniProt P32519 1-619); conditions: protein: recombinant; tags: N-terminal GST; dsDNA, one strand shown
Sequence of ELF1 (P32519 whole entry): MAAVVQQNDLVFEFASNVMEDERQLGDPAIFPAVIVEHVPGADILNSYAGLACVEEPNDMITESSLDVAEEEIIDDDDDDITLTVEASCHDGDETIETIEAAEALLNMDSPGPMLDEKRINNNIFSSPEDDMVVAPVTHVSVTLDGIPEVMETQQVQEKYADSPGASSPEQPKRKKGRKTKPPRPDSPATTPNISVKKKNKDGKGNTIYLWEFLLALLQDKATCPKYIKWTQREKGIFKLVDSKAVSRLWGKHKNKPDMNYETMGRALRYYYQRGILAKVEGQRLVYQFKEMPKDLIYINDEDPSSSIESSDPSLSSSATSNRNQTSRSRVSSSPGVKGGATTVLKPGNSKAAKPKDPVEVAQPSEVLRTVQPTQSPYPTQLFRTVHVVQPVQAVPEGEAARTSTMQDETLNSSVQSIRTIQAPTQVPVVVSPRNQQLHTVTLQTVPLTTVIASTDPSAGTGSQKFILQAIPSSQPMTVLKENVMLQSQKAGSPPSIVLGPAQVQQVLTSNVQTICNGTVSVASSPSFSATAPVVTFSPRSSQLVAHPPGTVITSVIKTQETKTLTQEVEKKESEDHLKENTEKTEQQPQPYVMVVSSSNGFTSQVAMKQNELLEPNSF
Outline: as §1

EHF = molecular target: T5, EHF (Homo sapiens, UniProt Q9NZC4 1-300); conditions: protein: recombinant; tags: N-terminal GST; dsDNA, one strand shown
T5 sequence: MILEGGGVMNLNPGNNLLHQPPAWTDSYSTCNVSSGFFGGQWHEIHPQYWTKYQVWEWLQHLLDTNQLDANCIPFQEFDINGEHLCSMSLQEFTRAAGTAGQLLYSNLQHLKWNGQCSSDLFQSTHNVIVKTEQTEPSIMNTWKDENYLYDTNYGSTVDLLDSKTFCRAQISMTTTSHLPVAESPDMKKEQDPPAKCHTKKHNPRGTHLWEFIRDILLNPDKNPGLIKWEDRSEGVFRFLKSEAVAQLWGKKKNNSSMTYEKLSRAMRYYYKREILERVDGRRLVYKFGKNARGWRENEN
Outline: as §1

SPI1 = SPI1 (Homo sapiens, UniProt P17947 1-270); conditions: protein: recombinant; tags: N-terminal GST; dsDNA, one strand shown
Outline: as §1

SPIB = SPIB (Homo sapiens, UniProt Q01892 1-262); conditions: protein: recombinant; tags: N-terminal GST; dsDNA, one strand shown
Sequence of SPIB (Q01892 whole entry): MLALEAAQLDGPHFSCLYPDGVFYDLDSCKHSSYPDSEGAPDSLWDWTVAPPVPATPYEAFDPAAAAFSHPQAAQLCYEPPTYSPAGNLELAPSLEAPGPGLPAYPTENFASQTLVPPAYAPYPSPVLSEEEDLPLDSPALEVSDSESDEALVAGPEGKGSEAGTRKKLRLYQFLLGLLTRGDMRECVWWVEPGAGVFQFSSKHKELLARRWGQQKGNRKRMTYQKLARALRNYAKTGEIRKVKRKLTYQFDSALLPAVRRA
Outline: as §1

ELK3 = molecular target: T6, ELK3 (Homo sapiens, UniProt P41970 1-407); conditions: protein: recombinant; tags: N-terminal GST; dsDNA, one strand shown
T6 sequence: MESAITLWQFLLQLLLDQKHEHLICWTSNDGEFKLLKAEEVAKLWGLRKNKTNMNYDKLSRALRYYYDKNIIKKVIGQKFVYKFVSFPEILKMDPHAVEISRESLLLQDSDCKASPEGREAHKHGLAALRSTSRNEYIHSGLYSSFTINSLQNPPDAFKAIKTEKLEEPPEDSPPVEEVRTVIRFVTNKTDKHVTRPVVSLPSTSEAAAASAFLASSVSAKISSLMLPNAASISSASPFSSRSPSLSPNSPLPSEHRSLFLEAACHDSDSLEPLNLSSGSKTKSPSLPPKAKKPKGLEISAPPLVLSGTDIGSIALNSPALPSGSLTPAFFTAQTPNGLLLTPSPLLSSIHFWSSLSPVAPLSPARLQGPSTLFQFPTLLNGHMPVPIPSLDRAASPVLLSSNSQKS
Outline: as §1

FEV = molecular target: T7, FEV (Homo sapiens, UniProt Q99581 1-238); conditions: protein: recombinant; tags: N-terminal GST; dsDNA, one strand shown
T7 sequence: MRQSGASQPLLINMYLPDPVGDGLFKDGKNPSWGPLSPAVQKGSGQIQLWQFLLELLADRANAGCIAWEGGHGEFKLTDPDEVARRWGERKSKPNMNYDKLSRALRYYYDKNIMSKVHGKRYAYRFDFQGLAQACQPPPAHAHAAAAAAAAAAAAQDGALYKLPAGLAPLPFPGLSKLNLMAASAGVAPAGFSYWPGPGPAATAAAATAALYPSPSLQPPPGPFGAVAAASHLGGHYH
Outline: as §1

ETV5 = ETV5 (Homo sapiens, UniProt P41161 1-510); conditions: protein: recombinant; tags: N-terminal GST; dsDNA, one strand shown
Sequence of ETV5 (P41161 whole entry): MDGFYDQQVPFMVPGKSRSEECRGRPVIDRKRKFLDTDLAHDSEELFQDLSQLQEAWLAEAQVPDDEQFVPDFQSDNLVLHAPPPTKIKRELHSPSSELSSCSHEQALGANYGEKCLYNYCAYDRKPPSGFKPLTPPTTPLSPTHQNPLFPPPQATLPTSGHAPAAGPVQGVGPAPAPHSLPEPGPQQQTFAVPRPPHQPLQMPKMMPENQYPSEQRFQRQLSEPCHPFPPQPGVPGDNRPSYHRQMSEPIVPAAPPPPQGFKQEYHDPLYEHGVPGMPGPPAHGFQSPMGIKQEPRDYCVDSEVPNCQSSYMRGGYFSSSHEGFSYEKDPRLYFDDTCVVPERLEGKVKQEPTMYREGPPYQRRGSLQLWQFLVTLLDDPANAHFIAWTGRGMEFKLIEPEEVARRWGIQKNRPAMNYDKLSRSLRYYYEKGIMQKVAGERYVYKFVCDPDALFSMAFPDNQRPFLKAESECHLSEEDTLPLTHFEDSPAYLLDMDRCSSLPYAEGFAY
Outline: as §1

HSF1 = HSF1 (Homo sapiens, UniProt Q00613 1-529); conditions: protein: recombinant; tags: N-terminal GST; chain copies: 3; dsDNA, one strand shown
Sequence of HSF1 (Q00613 whole entry): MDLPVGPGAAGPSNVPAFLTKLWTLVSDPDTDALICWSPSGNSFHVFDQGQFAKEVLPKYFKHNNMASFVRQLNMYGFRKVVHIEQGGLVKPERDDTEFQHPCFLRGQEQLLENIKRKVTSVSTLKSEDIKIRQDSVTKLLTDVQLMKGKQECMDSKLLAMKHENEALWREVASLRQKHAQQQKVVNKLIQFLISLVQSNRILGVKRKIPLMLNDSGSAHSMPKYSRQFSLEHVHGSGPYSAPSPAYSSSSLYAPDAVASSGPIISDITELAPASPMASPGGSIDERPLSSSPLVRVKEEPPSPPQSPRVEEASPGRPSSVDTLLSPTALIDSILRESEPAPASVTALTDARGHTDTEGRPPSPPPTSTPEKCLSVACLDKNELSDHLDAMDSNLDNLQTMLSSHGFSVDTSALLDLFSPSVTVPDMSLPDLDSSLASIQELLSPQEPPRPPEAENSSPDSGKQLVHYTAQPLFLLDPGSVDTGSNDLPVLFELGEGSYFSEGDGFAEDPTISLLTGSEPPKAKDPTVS
Outline: as §1

SPIC = molecular target: T8, SPIC (Homo sapiens, UniProt Q8N5J4 1-248); conditions: protein: recombinant; tags: N-terminal GST; dsDNA, one strand shown
T8 sequence: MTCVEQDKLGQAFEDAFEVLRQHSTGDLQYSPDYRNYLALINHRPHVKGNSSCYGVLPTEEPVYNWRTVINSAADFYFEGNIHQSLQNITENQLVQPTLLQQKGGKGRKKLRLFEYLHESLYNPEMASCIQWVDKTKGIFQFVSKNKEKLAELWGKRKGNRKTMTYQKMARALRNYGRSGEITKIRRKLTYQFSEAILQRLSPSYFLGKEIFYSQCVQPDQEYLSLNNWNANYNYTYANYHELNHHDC
Outline: as §1

ELF4 = ELF4 (Homo sapiens, UniProt Q99607 1-663); conditions: protein: recombinant; tags: N-terminal GST; dsDNA, one strand shown
Sequence of ELF4 (Q99607 whole entry): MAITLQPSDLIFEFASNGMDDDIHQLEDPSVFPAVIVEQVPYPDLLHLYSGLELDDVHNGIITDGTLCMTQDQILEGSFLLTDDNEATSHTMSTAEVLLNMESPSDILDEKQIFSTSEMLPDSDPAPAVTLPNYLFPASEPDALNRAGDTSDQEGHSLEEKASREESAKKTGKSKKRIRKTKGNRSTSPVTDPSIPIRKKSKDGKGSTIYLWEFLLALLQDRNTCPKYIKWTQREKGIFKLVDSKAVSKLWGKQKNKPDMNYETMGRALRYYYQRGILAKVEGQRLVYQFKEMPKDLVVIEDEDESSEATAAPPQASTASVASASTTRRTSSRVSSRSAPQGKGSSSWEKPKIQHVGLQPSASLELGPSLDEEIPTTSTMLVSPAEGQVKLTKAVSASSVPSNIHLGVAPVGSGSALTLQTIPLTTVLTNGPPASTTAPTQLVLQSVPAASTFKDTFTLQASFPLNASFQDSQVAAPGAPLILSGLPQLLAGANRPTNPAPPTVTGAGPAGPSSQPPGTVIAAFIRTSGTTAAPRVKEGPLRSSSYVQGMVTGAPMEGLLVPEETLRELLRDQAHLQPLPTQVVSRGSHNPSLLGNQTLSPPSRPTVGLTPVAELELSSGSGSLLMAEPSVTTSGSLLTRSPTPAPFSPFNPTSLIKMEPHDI
Outline: as §1

ELK4 = molecular target: T9, ELK4 (Homo sapiens, UniProt P28324-2 1-405); conditions: protein: recombinant; tags: N-terminal GST; dsDNA, one strand shown
T9 sequence: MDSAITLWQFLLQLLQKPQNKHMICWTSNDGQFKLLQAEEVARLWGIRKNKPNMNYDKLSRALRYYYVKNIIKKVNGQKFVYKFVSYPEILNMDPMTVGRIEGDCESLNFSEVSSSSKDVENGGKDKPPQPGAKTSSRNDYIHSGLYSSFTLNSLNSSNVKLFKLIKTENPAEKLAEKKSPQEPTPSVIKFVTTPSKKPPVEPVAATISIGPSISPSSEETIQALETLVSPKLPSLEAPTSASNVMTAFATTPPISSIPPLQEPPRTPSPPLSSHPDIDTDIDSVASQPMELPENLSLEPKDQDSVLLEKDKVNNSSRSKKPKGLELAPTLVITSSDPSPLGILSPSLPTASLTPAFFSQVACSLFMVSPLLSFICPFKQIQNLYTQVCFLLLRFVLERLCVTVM
Outline: as §1

ETV2 = molecular target: T10, ETV2 (Homo sapiens, UniProt O00321 1-342); conditions: protein: recombinant; tags: N-terminal GST; dsDNA, one strand shown
T10 sequence: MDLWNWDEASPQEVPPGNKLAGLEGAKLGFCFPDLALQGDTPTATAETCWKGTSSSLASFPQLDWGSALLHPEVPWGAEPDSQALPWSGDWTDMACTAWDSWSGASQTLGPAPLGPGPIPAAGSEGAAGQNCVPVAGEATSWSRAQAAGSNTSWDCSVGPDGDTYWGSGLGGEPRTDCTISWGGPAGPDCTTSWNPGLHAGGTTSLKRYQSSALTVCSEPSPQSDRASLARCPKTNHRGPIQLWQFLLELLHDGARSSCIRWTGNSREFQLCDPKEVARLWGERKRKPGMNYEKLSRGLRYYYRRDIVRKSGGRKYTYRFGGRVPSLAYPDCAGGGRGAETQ
Outline: as §1

ELF3 = molecular target: T11, ELF3 (Homo sapiens, UniProt P78545 1-371); conditions: protein: recombinant; tags: N-terminal GST; dsDNA, one strand shown
T11 sequence: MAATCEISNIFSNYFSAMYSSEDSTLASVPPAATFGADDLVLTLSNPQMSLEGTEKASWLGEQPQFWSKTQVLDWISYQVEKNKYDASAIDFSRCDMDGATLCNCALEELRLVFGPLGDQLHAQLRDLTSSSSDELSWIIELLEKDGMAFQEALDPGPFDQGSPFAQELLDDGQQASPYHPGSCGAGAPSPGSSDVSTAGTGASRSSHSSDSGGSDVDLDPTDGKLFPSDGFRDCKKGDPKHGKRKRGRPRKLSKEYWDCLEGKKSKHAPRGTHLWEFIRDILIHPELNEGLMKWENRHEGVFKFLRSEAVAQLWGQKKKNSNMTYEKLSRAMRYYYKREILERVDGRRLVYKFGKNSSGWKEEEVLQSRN
Outline: as §1

CRX = CRX (Homo sapiens, UniProt O43186 1-299); conditions: protein: recombinant; tags: N-terminal GST; dsDNA, one strand shown
Sequence of CRX (O43186 whole entry): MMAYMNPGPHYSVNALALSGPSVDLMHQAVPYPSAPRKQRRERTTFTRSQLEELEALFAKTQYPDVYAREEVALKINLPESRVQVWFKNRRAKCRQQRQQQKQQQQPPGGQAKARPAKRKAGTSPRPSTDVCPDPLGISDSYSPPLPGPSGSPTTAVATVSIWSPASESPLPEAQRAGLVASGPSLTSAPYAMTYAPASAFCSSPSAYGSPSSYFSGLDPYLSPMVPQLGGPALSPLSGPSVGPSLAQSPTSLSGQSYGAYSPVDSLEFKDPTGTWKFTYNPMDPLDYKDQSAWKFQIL
Outline: as §1

ETV1 = ETV1 (Homo sapiens, UniProt P50549 1-477); conditions: protein: recombinant; tags: N-terminal GST; dsDNA, one strand shown
Sequence of ETV1 (P50549 whole entry): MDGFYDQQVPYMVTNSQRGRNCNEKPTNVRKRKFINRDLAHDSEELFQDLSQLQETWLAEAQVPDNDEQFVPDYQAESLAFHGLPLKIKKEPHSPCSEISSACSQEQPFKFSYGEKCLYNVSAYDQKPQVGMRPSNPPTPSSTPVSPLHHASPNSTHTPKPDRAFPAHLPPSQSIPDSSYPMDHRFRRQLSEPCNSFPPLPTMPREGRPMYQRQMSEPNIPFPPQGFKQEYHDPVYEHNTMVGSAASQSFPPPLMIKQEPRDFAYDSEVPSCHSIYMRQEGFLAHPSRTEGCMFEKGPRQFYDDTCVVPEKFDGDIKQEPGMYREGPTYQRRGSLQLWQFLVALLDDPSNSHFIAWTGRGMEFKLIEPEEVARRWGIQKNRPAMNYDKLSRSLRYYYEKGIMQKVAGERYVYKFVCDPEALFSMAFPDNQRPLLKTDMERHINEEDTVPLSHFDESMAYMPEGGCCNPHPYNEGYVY
Outline: as §1

ACTCTA
binding signal (FLI1): 1.42 fold enrichment (6-mer frequency, TF over GST control) | binding signal (ELK1): 1.46 fold enrichment (6-mer frequency, TF over GST control) | binding signal (GABPA): 1.52 fold enrichment (6-mer frequency, TF over GST control) | binding signal (ERG): 1.39 fold enrichment (6-mer frequency, TF over GST control) | binding signal (ELF1): 1.52 fold enrichment (6-mer frequency, TF over GST control) | binding signal (EHF): 1.56 fold enrichment (6-mer frequency, TF over GST control) | binding signal (SPI1): 1.5 fold enrichment (6-mer frequency, TF over GST control) | binding signal (SPIB): 1.45 fold enrichment (6-mer frequency, TF over GST control) | binding signal (ELK3): 1.38 fold enrichment (6-mer frequency, TF over GST control) | binding signal (FEV): 1.45 fold enrichment (6-mer frequency, TF over GST control) | binding signal (ETV5): 1.48 fold enrichment (6-mer frequency, TF over GST control) | binding signal (HSF1): 1.63 fold enrichment (6-mer frequency, TF over GST control) | binding signal (SPIC): 1.63 fold enrichment (6-mer frequency, TF over GST control) | binding signal (ELF4): 1.41 fold enrichment (6-mer frequency, TF over GST control) | binding signal (ELK4): 1.43 fold enrichment (6-mer frequency, TF over GST control) | binding signal (ETV2): 1.41 fold enrichment (6-mer frequency, TF over GST control) | binding signal (ELF3): 1.36 fold enrichment (6-mer frequency, TF over GST control) | binding signal (CRX): 1.52 fold enrichment (6-mer frequency, TF over GST control) | binding signal (ETV1): 1.42 fold enrichment (6-mer frequency, TF over GST control)
